# Activity calls are given as the source filed them.
# What was measured:
# [1] = anti-His antibody binders, primary screen, artefact control for SMM control protein annotation, biochemical, small-molecule microarray, 635 nm fluorescence (AID 1128); details: anti-His Alexa647 antibody binding, higher = more signal;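 note: score merges feature fluorescence with signal-to-noise for each printed compound spot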
# [2] = test system: Human papillomavirus type 1a E7 protein (residues 1-88); experiment: HPV1a E7 small-molecule binders, primary screen, biochemical, small-molecule microarray, residues 1-88, 635 nm (AID 1129); details: small-molecule microarray binding, fluorescence 635 nm; higher = more signal
# [3] = target: Focal adhesion kinase 1 (Homo sapiens) (UniProt Q05397); experiment: small-molecule microarray binders of FAK, primary screen, biochemical, 635/667 nm fluorescence, BSA, DTT (AID 1130); details: PTK2 binding, 635 nm fluorescence, higher = more signal;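 note: composite of spot emission at 667 nm and signal to noise over triplicate slides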
# [4] = test system: Fibrinogen (Alexa647-labelled); experiment: fibrinogen binders on compound microarrays, profiling panel, artefact control for SMM control-protein annotation, biochemical, small-molecule microarray, 635/667 nm fluorescence (AID 1131); details: fibrinogen-A647 binding fluorescence, higher = more signal;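 note: z-score merges 667 nm fluorescence with per-spot signal-to-noise over triplicate slides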
# [5] = target: Follistatin (Homo sapiens) (UniProt P19883); experiment: follistatin binders on small-molecule microarrays, primary screen, biochemical, small-molecule microarray, 635/667 nm fluorescence (AID 1132); details: FST binding, 635 nm fluorescence, higher = more signal
# [6] = target: Fibroblast growth factor 2 (Homo sapiens) (UniProt P09038); experiment: FGF2 binders on small-molecule microarrays, primary screen, biochemical, small-molecule microarray, 635/667 nm fluorescence (AID 1133); details: small-molecule microarray binding, FGF2, fluorescence 635/667; higher = more signal
# [7] = mitochondrial membrane potential change in A549 cells, profiling panel, cell-based, JC-1 fluorescence, basal, 24 h, 100 nL (AID 1138); details: higher = more signal;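 note: A549 lung adenocarcinoma cells under basal conditions with no added stimulus; test concentration not given here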
# Lefty1 = Lefty1 binders on small-molecule microarrays, primary screen, biochemical, small-molecule microarray, 635/667 nm fluorescence (AID 1139); details: small-molecule microarray binding, fluorescence 635/667; higher = more signal
# [8] = test system: wheat germ agglutinin (Triticum aestivum), Alexa647-labelled; experiment: wheat germ agglutinin binders on compound microarrays, profiling panel, artefact control for SMM control-protein annotation, biochemical, small-molecule microarray, 635/667 nm fluorescence (AID 1140); details: WGA-A647 binding, 635 nm fluorescence, higher = more signal;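 note: score merges 667 nm feature emission with signal to noise over triplicate slides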
# [9] = target: Luciferin 4-monooxygenase (Photinus pyralis) (UniProt P08659); experiment: firefly luciferase enzyme inhibitors, primary screen, biochemical, luminescence, purified enzyme, 2006 set (AID 1141); details: SteadyGlo luminescence, 30 min, higher = more signal, called active from +8 up or from −8 down;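 note: cell-free assay with purified firefly luciferase at 100 ng per well in PBS; test concentration not given here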
# Chain of Luciferin 4-monooxygenase (Photinus pyralis) (P08659 whole entry, looked up): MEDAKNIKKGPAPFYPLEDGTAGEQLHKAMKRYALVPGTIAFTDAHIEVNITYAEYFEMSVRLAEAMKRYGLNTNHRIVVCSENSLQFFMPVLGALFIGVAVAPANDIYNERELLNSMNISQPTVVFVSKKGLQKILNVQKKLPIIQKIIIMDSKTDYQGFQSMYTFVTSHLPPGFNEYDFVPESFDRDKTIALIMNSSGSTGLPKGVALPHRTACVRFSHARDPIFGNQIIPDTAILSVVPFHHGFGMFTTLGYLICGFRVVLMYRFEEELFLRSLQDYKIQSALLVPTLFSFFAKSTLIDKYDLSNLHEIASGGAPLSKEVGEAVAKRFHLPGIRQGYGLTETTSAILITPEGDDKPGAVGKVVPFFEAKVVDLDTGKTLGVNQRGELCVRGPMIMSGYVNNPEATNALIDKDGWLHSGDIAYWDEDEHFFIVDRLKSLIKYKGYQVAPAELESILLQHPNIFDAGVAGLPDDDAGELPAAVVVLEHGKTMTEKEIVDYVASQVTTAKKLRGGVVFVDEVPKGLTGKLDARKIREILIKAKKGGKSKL
# Chain of Fibroblast growth factor 2 (Homo sapiens) (P09038 whole entry, looked up): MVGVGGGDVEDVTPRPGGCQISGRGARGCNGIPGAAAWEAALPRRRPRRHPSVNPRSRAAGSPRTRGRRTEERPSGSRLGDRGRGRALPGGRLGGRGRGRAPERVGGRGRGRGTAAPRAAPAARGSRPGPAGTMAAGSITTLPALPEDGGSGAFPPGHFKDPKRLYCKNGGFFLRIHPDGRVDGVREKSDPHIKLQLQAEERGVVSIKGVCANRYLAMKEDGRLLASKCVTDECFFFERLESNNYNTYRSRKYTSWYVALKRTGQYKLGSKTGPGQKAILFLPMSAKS
# Chain of Focal adhesion kinase 1 (Homo sapiens) (Q05397 whole entry, looked up): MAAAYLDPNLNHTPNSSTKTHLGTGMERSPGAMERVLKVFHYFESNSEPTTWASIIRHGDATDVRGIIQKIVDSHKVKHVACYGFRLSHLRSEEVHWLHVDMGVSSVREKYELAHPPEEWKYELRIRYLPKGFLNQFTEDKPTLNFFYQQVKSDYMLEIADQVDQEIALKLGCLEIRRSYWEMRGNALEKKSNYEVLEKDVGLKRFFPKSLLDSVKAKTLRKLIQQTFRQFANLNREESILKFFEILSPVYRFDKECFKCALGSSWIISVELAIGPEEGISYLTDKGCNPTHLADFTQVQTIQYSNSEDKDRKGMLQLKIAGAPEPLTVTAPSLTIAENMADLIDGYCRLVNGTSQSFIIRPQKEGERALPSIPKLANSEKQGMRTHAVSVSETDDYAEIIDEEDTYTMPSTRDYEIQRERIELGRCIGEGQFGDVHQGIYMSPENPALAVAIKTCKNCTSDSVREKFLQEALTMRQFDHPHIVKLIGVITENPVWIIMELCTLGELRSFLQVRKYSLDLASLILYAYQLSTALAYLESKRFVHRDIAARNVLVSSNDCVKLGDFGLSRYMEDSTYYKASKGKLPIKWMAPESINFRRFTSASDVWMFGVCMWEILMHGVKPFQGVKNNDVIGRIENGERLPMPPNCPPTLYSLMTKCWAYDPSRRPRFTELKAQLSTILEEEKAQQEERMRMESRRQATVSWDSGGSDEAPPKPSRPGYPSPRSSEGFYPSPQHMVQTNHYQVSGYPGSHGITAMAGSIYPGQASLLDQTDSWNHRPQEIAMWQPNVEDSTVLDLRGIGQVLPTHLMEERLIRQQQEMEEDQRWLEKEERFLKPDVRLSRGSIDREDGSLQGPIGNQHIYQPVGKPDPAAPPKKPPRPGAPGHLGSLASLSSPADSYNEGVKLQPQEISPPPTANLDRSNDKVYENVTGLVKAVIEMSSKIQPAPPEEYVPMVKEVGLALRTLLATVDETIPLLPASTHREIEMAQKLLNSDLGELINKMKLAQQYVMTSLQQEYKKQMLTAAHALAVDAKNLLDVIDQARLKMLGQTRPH
# Chain of Follistatin (Homo sapiens) (P19883 whole entry, looked up): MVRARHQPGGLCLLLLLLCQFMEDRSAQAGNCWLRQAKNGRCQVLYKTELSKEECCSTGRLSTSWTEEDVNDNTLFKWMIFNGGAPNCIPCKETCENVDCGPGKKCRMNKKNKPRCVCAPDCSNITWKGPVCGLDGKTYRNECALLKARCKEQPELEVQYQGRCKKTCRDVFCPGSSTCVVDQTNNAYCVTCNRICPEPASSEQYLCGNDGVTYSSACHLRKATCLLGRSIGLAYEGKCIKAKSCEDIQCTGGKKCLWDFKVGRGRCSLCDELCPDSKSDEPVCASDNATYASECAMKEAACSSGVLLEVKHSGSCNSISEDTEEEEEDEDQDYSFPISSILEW
SMILES,composite z-score [1],composite z-score [2],composite z-score [3],composite z-score [4],composite z-score [5],composite z-score [6],z-score [7],composite z-score (Lefty1),composite z-score [8],z-score [9]
CCOC(=O)[C@H](CC(C)C)NC(=O)CCC1CC(OC(=O)NCc2cccc3ccccc23)CC2(CCCC(COC(=O)NCCCN3CCCC3=O)O2)O1 (stereo not given in full),0.551,1.06,0.205,0.634,0.745,0.737,-0.754,0.925,0.662,0.974 (inactive)
Cc1ccc(S(=O)(=O)NC(CCc2ccccc2)CC(=O)C(C)(C)C)cc1 (stereo not given),0.569,0.7,0.0786,0.821,0.615,0.939,-0.124,0.625,0.693,0.74 (inactive)
CCOC(=O)NN=C1C[C@@H](O)[C@@H](O)[C@@H]2[C@@H]3C(=O)N(c4cccc(Oc5ccccc5)c4)C(=O)[C@@H]3CC[C@@H]12,-0.103,0.45,0.0767,0.681,-0.445,-0.248,-0.44,-0.318,0.327,0.607 (inactive)
COC(=O)C1=C(C)N(Cc2ccccc2)[C@]23O[C@](C(=O)OC)(C(=O)N2[C@@H]1c1ccccc1)C(C(=O)OC)=C3C(=O)OC,0.686,0.653,0.0309,0.784,0.732,0.808,-0.489,1.09,-0.0964,-0.371 (inactive)
CC(C)[C@@H](OCc1ccccc1)[C@H](C)C=NOC[C@@H](O)COCc1ccco1,1.29,-0.244,-0.277,-1.75,-1.05,-1.37,-0.541,-0.801,-1.29,0.331 (inactive)
COc1ccc(O[C@H]2C=C[C@@H](c3ccccc3)O[C@@H]2CON=C(C)CCC(=O)OC[C@H]2O[C@H](c3ccccc3)C=C[C@@H]2Oc2ccc(OC)cc2)cc1,0.704,-2.01,-0.204,-0.218,-0.174,-0.922,0.0976,-0.162,-1.13,1.27 (inactive)
CCCNC(=O)OC[C@H]1O[C@H](CCON=C(C)CCC(=O)OC[C@H]2O[C@H](c3ccccc3)C=C[C@@H]2Oc2ccc(OC)cc2)C=C[C@@H]1Oc1ccc(OC)cc1,2.6,-1.45,-0.447,-0.467,-0.342,-0.273,0.424,0.171,0.619,1 (inactive)
CC(C)CON=C1C[C@@H](O)[C@@H](O)[C@@H]2[C@@H]3C(=O)N(C4CCCCC4)C(=O)[C@@H]3CC[C@H]12,0.55,0.666,0.005,0.657,0.346,0.781,0.246,0.837,0.812,-0.266 (inactive)
CCOC(=O)[C@H](CC(C)C)NC(=O)CCC1CC(OC(=O)NCc2cccc3ccccc23)CC2(CCCC(COC(=O)NCc3ccncc3)O2)O1 (stereo not given in full),0.894,1.19,0.0121,0.839,0.768,1.58,1.42,1.01,0.725,0.301 (inactive)
CCCNC(=O)OC[C@H]1O[C@H](CCON=C(C)CCN2CCCc3nc(C)c(C)cc32)C=C[C@@H]1Oc1ccc(OC)cc1,1.4,1.09,0.664,0.808,0.585,0.499,1.85,0.252,0.625,0.326 (inactive)
COC(=O)CC=C[C@@H](C)[C@@H](C=NOCC[C@@H]1C=C[C@H](OC(C)=O)[C@@H](COC(C)=O)O1)NS(=O)(=O)c1ccc(C)cc1,2.34,-0.185,0.15,-0.329,0.273,0.237,-0.482,0.36,-0.477,1.2 (inactive)
CC(C)(C)N1C(=O)[C@H]2[C@H]3[C@H](O)[C@H](O)CC(=NO[C@@H]4O[C@H](CO)[C@@H](O)[C@H](O)[C@H]4O)[C@H]3CC[C@H]2C1=O,0.492,0.15,-0.0244,-1.06,0.86,0.348,-1.43,0.585,-0.297,0.585 (inactive)
CO[C@@H]1COC(=O)[C@@H](C)NC(=O)CC=C[C@@H](C)[C@H](NS(=O)(=O)c2ccc(C)cc2)COC(=O)[C@H](C)NC(=O)CC=C[C@H]1C,-0.0135,-0.693,-0.0691,-0.965,0.848,0.0303,1.07,0.895,-0.694,-1.15 (inactive)
COC(=O)CC=C[C@@H](C)[C@@H](C=NO[C@H](C)c1cn([C@H](CO)Cc2ccccc2)nn1)NS(=O)(=O)c1ccc(C)cc1,2.47,0.611,0.608,0.951,0.268,0.0757,-0.248,0.19,0.645,-0.965 (inactive)
CO[C@@H]1C=CCC(=O)N[C@@H](C)C(=O)OC[C@@H](OC)[C@H](C)CCCC(=O)OC[C@H]1C,2.07,-1.64,-0.195,-1.64,1.39,0.343,-0.393,1.37,-0.268,1.13 (inactive)
COc1ccc(COC(=O)NN=C2C[C@@H](O)[C@@H](O)[C@@H]3[C@@H]4C(=O)N(C5CCCCC5)C(=O)[C@@H]4CC[C@H]23)cc1,-0.823,-0.552,-0.497,-0.439,-1.72,-1.04,0.195,-1.42,0.778,-0.224 (inactive)

# Reference: PubChem BioAssay
